In article PMC9911399, “Two distinct binding modes provide the RNA-binding protein RbFox with extraordinary sequence specificity”:
Positions count from the first letter of the chain named. Over roughly 16,000 sequences, “ka relative to ugcaugu” has its median near 0.096; the highest 2% begin near 0.35. The entries come from a sample that favours the highest values as a whole.

T1: RBFOX1 RRM RbFoxmut (Fox-RRM*) (Homo sapiens, UniProt Q9NWB1 109-208, R118D;E147R;N151S;E152T)
T1 sequence: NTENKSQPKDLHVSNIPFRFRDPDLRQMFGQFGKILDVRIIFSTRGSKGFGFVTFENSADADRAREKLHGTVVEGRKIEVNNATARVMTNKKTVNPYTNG

B1: AUGUAGA (DNA:RNA)
RNA: GGGAGACCGGAAUUCAGAUUGUCCAUGUAGAUUAAAUCCCGUCGUAGCCACCA
DNA 1: CAATCTGAATTCCGGTCTCCC
DNA 2: TGGTGGCTACGACGGGATT
B2: AUGUAUC (DNA:RNA)
RNA: B1 RNA with G30U, A31C
DNA 1: CAATCTGAATTCCGGTCTCCC
DNA 2: TGGTGGCTACGACGGGATT
B3: AUGUAAA (DNA:RNA)
RNA: B1 RNA with G30A
DNA 1: CAATCTGAATTCCGGTCTCCC
DNA 2: TGGTGGCTACGACGGGATT
B4: ACGUAUC (DNA:RNA)
RNA: B1 RNA with U26C, G30U, A31C
DNA 1: CAATCTGAATTCCGGTCTCCC
DNA 2: TGGTGGCTACGACGGGATT
B5: AUGUAUG (DNA:RNA)
RNA: B1 RNA with G30U, A31G
DNA 1: CAATCTGAATTCCGGTCTCCC
DNA 2: TGGTGGCTACGACGGGATT
B6: AUAUGUA (DNA:RNA)
RNA: B1 RNA with G27A, A29G, G30U
DNA 1: CAATCTGAATTCCGGTCTCCC
DNA 2: TGGTGGCTACGACGGGATT
B7: UAUUAUG (DNA:RNA)
RNA: B1 RNA with A25U, U26A, G27U, G30U, A31G
DNA 1: CAATCTGAATTCCGGTCTCCC
DNA 2: TGGTGGCTACGACGGGATT
B8: UAAGUUC (DNA:RNA)
RNA: GGGAGACCGGAAUUCAGAUUGUCCUAAGUUCUUAAAUCCCGUCGUAGCCACCA
DNA 1: CAATCTGAATTCCGGTCTCCC
DNA 2: TGGTGGCTACGACGGGATT
B9: GGAUAGG (DNA:RNA)
RNA: B1 RNA with A25G, U26G, G27A, A31G
DNA 1: CAATCTGAATTCCGGTCTCCC
DNA 2: TGGTGGCTACGACGGGATT
B10: UUGUAUU (DNA:RNA)
RNA: B1 RNA with A25U, G30U, A31U
DNA 1: CAATCTGAATTCCGGTCTCCC
DNA 2: TGGTGGCTACGACGGGATT
B11: CCCGAGU (DNA:RNA)
RNA: B1 RNA with A25C, U26C, G27C, U28G, A31U
DNA 1: CAATCTGAATTCCGGTCTCCC
DNA 2: TGGTGGCTACGACGGGATT
B12: UCGCAUC (DNA:RNA)
RNA: B8 RNA with A26C, A27G, G28C, U29A
DNA 1: CAATCTGAATTCCGGTCTCCC
DNA 2: TGGTGGCTACGACGGGATT
B13: UCGCGCA (DNA:RNA)
RNA: B1 RNA with A25U, U26C, U28C, A29G, G30C
DNA 1: CAATCTGAATTCCGGTCTCCC
DNA 2: TGGTGGCTACGACGGGATT
B14: UCAGAUC (DNA:RNA)
RNA: B8 RNA with A26C, U29A
DNA 1: CAATCTGAATTCCGGTCTCCC
DNA 2: TGGTGGCTACGACGGGATT
B15: UCGCAUA (DNA:RNA)
RNA: B1 RNA with A25U, U26C, U28C, G30U
DNA 1: CAATCTGAATTCCGGTCTCCC
DNA 2: TGGTGGCTACGACGGGATT
B16: UCGCAUG (DNA:RNA)
RNA: B1 RNA with A25U, U26C, U28C, G30U, A31G
DNA 1: CAATCTGAATTCCGGTCTCCC
DNA 2: TGGTGGCTACGACGGGATT
B17: UCGCAGA (DNA:RNA)
RNA: B1 RNA with A25U, U26C, U28C
DNA 1: CAATCTGAATTCCGGTCTCCC
DNA 2: TGGTGGCTACGACGGGATT
B18: UGAACAA (DNA:RNA)
RNA: B8 RNA with A26G, G28A, U29C, U30A, C31A
DNA 1: CAATCTGAATTCCGGTCTCCC
DNA 2: TGGTGGCTACGACGGGATT
B19: AUUUACA (DNA:RNA)
RNA: B1 RNA with G27U, G30C
DNA 1: CAATCTGAATTCCGGTCTCCC
DNA 2: TGGTGGCTACGACGGGATT
B20: UGAUGCG (DNA:RNA)
RNA: B8 RNA with A26G, G28U, U29G, U30C, C31G
DNA 1: CAATCTGAATTCCGGTCTCCC
DNA 2: TGGTGGCTACGACGGGATT
B21: UUGUGGU (DNA:RNA)
RNA: B1 RNA with A25U, A29G, A31U
DNA 1: CAATCTGAATTCCGGTCTCCC
DNA 2: TGGTGGCTACGACGGGATT
B22: ACACGAA (DNA:RNA)
RNA: B1 RNA with U26C, G27A, U28C, A29G, G30A
DNA 1: CAATCTGAATTCCGGTCTCCC
DNA 2: TGGTGGCTACGACGGGATT
B23: GCGUAAC (DNA:RNA)
RNA: B1 RNA with A25G, U26C, G30A, A31C
DNA 1: CAATCTGAATTCCGGTCTCCC
DNA 2: TGGTGGCTACGACGGGATT
B24: GGACGCA (DNA:RNA)
RNA: B1 RNA with A25G, U26G, G27A, U28C, A29G, G30C
DNA 1: CAATCTGAATTCCGGTCTCCC
DNA 2: TGGTGGCTACGACGGGATT
B25: UUAGUGG (DNA:RNA)
RNA: B8 RNA with A26U, U30G, C31G
DNA 1: CAATCTGAATTCCGGTCTCCC
DNA 2: TGGTGGCTACGACGGGATT
B26: GACAUGC (DNA:RNA)
RNA: B8 RNA with U25G, A27C, G28A, U30G
DNA 1: CAATCTGAATTCCGGTCTCCC
DNA 2: TGGTGGCTACGACGGGATT
B27: GUCAUGC (DNA:RNA)
RNA: B1 RNA with A25G, G27C, U28A, A29U, A31C
DNA 1: CAATCTGAATTCCGGTCTCCC
DNA 2: TGGTGGCTACGACGGGATT
B28: CGCAUGC (DNA:RNA)
RNA: B8 RNA with U25C, A26G, A27C, G28A, U30G
DNA 1: CAATCTGAATTCCGGTCTCCC
DNA 2: TGGTGGCTACGACGGGATT
B29: ACAUGCU (DNA:RNA)
RNA: B1 RNA with U26C, G27A, A29G, G30C, A31U
DNA 1: CAATCTGAATTCCGGTCTCCC
DNA 2: TGGTGGCTACGACGGGATT
B30: GCCAUGC (DNA:RNA)
RNA: B8 RNA with U25G, A26C, A27C, G28A, U30G
DNA 1: CAATCTGAATTCCGGTCTCCC
DNA 2: TGGTGGCTACGACGGGATT
B31: GUCCGCU (DNA:RNA)
RNA: B1 RNA with A25G, G27C, U28C, A29G, G30C, A31U
DNA 1: CAATCTGAATTCCGGTCTCCC
DNA 2: TGGTGGCTACGACGGGATT
B32: GCAUUGC (DNA:RNA)
RNA: B8 RNA with U25G, A26C, G28U, U30G
DNA 1: CAATCTGAATTCCGGTCTCCC
DNA 2: TGGTGGCTACGACGGGATT
B33: GCAUGCU (DNA:RNA)
RNA: B1 RNA with A25G, U26C, G27A, A29G, G30C, A31U
DNA 1: CAATCTGAATTCCGGTCTCCC
DNA 2: TGGTGGCTACGACGGGATT
B34: GGCAUGC (DNA:RNA)
RNA: B8 RNA with U25G, A26G, A27C, G28A, U30G
DNA 1: CAATCTGAATTCCGGTCTCCC
DNA 2: TGGTGGCTACGACGGGATT

What follows are binders tested against T1, RBFOX1 RRM RbFoxmut (Fox-RRM*) (assay: EMSA; HiTS-Eq, 1 nM pool, 10 min; buffer printed only for the single-RNA assays: 10 mM Tris pH 7.5, 150 mM NaCl, 3.4 mM EDTA, 0.001% NP-40, 30 C). Conditions: tags: His6 N-terminal (pET28a); label: 5' 32P.
Outline: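 Purified RbFox RRM (wild type or mutant) was equilibrated for 10 min in 50 µL with 1 nM of a 5′-radiolabelled pool of RNA with 7 randomized nucleotides, its flanks annealed to DNA oligonucleotides, across increasing protein concentrations. Free RNA was separated by 8% native PAGE, excised, reverse-transcribed, PCR-barcoded and sequenced on an Illumina HiSeq 2500. Relative association constants came from read-count changes of each variant against the control reaction, normalised to the cognate motif.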
For B1, the binding signal was 0.152 KA relative to UGCAUGU.
B2 was tested, and the binding signal was 0.407 KA relative to UGCAUGU.
In the case of B3, the binding signal is reported as 0.169 KA relative to UGCAUGU.
In the case of B4, the binding signal is reported as 0.185 KA relative to UGCAUGU.
With B5 the binding signal was 1.19 KA relative to UGCAUGU.
In the case of B6, the binding signal is reported as 0.261 KA relative to UGCAUGU.
B7 was tested, and the binding signal was 0.158 KA relative to UGCAUGU.
In the case of B8, the binding signal is reported as 0.0634 KA relative to UGCAUGU.
In the case of B9, the binding signal is reported as 0.0913 KA relative to UGCAUGU.
In the case of B10, the binding signal is reported as 0.171 KA relative to UGCAUGU.
For B11, the binding signal was 0.094 KA relative to UGCAUGU.
For B12, the binding signal was 0.597 KA relative to UGCAUGU.
With B13 the binding signal was 0.104 KA relative to UGCAUGU.
In the case of B14, the binding signal is reported as 0.0785 KA relative to UGCAUGU.
In the case of B15, the binding signal is reported as 0.125 KA relative to UGCAUGU.
In the case of B16, the binding signal is reported as 1.06 KA relative to UGCAUGU.
With B17 the binding signal was 0.0842 KA relative to UGCAUGU.
For B18, the binding signal was 0.047 KA relative to UGCAUGU.
For B19, the binding signal was 0.119 KA relative to UGCAUGU.
In the case of B20, the binding signal is reported as 0.141 KA relative to UGCAUGU.
With B21 the binding signal was 0.164 KA relative to UGCAUGU.
For B22, the binding signal was 0.0925 KA relative to UGCAUGU.
In the case of B23, the binding signal is reported as 0.0833 KA relative to UGCAUGU.
In the case of B24, the binding signal is reported as 0.12 KA relative to UGCAUGU.
With B25 the binding signal was 0.0929 KA relative to UGCAUGU.
In the case of B26, the binding signal is reported as 0.0819 KA relative to UGCAUGU.
For B27, the binding signal was 0.19 KA relative to UGCAUGU.
For B28, the binding signal was 0.951 KA relative to UGCAUGU.
For B29, the binding signal was 0.102 KA relative to UGCAUGU.
B30 was tested, and the binding signal was 0.109 KA relative to UGCAUGU.
B31 was tested, and the binding signal was 0.11 KA relative to UGCAUGU.
For B32, the binding signal was 0.134 KA relative to UGCAUGU.
With B33 the binding signal was 0.736 KA relative to UGCAUGU.
With B34 the binding signal was 0.739 KA relative to UGCAUGU.
